Experimental data published in ChEMBL document CHEMBL1961873, “Compounds: GSK PKIS; Assays: Nanosyn kinase panel” (2012).

The compounds below were run against Tyrosine-protein kinase Fer (Homo sapiens) (UniProt P16591). Settings: at 0.1 µM.
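Also: reported figures are averaged percent inhibition of FER.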

Sequence of Tyrosine-protein kinase Fer (Homo sapiens) (P16591 whole entry, looked up): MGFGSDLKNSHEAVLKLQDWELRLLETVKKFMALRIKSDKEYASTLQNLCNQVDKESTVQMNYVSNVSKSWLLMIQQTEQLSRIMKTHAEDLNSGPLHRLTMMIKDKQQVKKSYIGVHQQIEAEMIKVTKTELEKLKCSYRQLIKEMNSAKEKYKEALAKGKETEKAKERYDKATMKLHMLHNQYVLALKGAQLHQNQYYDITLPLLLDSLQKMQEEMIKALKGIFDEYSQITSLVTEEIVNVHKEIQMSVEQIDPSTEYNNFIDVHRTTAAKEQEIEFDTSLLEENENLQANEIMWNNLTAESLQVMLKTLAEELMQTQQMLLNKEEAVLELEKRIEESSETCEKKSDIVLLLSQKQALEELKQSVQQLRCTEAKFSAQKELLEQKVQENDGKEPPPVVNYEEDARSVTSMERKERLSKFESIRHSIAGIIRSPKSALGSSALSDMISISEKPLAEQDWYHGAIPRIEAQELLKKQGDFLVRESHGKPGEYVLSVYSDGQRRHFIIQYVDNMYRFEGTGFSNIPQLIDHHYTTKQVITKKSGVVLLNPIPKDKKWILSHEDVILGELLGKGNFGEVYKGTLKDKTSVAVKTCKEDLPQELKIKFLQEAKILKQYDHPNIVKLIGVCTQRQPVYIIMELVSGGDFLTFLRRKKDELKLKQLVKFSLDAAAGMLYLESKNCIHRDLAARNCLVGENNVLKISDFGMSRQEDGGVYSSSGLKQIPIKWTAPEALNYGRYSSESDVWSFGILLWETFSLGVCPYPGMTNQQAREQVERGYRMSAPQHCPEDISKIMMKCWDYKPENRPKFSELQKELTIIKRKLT

Row | SMILES | inhibition [%]
1 | O=C1Nc2ccc(-c3cccnc3)cc2C1=Cc1cc(Br)c(O)c(Br)c1 | 8.12
2 | CN(C)c1cc2c(Nc3ccc4c(cnn4Cc4ccccc4)c3)ncnc2cn1 | 1.79
3 | CCS(=O)(=O)c1ccc(OC)c(Nc2nccc(N(C)c3ccc4c(C)n[nH]c4c3)n2)c1 | 2.69
4 | COC(=O)c1cncc(/C=C/c2c(C)cc(O)cc2C)c1 | 2.19
5 | O=S(=O)(CCOCc1ccc(-c2ccc3ncnc(Nc4ccc(OCc5cccc(F)c5)c(Cl)c4)c3c2)o1)c1ccccc1 | -3.62
6 | O=C(Nc1ccc(Oc2ccc3[nH]c(NC(=O)c4ccco4)nc3c2)cc1)Nc1cc(C(F)(F)F)ccc1F | 3.08
7 | Cc1cc(-c2ccccn2)cc(C)c1/C=C/c1cncc(-c2nn[nH]n2)c1 | -0.04
8 | Cc1cc(O)cc(C)c1/C=C/c1cncc(C(=O)N(C)C)c1 | 3.43
9 | CS(=O)(=O)Nc1cccc(-c2ccc3c(NC(=O)C4CC4)n[nH]c3c2)c1 | -0.81
10 | CN(C)CCCn1c(-c2nonc2N)nc2cnccc21 | 1.8
11 | CCn1c(-c2nonc2N)nc2c(C#CC(C)(C)O)nc(OCCNC)cc21 | -0.15
12 | Cc1ccc2c(c1)/C(=N/Nc1ccc(S(N)(=O)=O)cc1)C(=O)N2 | 1.02
13 | Cc1ccc2c(-c3ccnc(Nc4cccc(C(F)(F)F)c4)n3)c(-c3ccccc3)nn2n1 | -8.28
14 | FC(F)(F)c1ccc(-c2nn3ncccc3c2-c2ccnc(Nc3ccc4c(c3)OCCO4)n2)cc1 | 7.67
15 | Cc1ccc(Nc2ccnc(Nc3cccc(C(N)=O)c3)n2)cc1O | 4.75
16 | COc1cc2ncnc(Nc3ccc4c(cnn4Cc4ccccc4)c3)c2cc1OC | 0.84
17 | Cc1nc(-c2ccccc2)n2nc(NCCCN3CCOCC3)ncc12 | 1.34
18 | COc1ccc2ncnc(Nc3ccc(OCc4ccccc4)cc3)c2c1 | -1.28
